Outcome and AC50 data for 9 compounds are collected here from PubChem BioAssay (EPA / NIEHS).

The source made the active and inactive calls. How the source made its calls: active means hit-call score of the fitted dose curve at least 0.9, where 1 is the maximum; inactive means score below 0.9.

Experiment [1] can be described thus: ATG_CRE_CIS: Attagene CIS-FACTORIAL HepG2 Assay for human cAMP Responsive Element (CRE) binding protein 3 (AID 2282926). Conditions: HepG2 CRE cis-reporter, Attagene multiplexed mRNA; actives raise or lower the signal. The procedure, abridged:
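Liver-derived HepG2, transfected with a CRE-containing reporter panel, exposed 24 h; transcript levels sized and quantified by capillary electrophoresis of labelled amplicons; signal changes either way referenced to vehicle.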

Experiment [2] addresses CCAAT/enhancer-binding protein beta (Homo sapiens) (UniProt P17676). In words: ATG_C_EBP_CIS: Attagene CIS-FACTORIAL HepG2 Assay for human CCAAT/Enhancer Binding Protein (C/EBP) beta (AID 2282927). To be noted: HepG2 Attagene cis-factorial transcription factor reporter; actives raise or lower the signal. In outline:
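Chemical-treated HepG2 cells (24 h) bearing cis-regulated reporter constructs were processed for total RNA, then reverse transcription, PCR amplification, fluorescent primer extension and fragment analysis; gain- and loss-of-signal were fitted against DMSO.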

Experiment [3] is described as follows: ATG_CMV_CIS: Attagene CIS-FACTORIAL HepG2 Assay for human CMV (Internal Marker) (AID 2282928).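 Further: endpoint acts as a background internal control marker rather than a target.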 Conditions: HepG2 CMV promoter reporter, transcription factor profiling; actives raise or lower the signal. In outline:
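Bidirectional fits against DMSO are applied to reporter mRNA, read by RT-PCR with capillary electrophoresis, from HepG2 cells exposed 24 h. The endpoint serves as an internal CMV background marker within the cis-factorial reporter panel.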

Experiment [4] in a line: ATG_DR4_LXR_CIS: Attagene CIS-FACTORIAL HepG2 Assay for human Liver X Receptor (LXR), DR4 submotif (AID 2282929). Conditions: HepG2 Attagene DR4 cis-reporter, mRNA transcription; actives raise or lower the signal. In outline: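 The endpoint is DR4-element-driven reporter transcripts after 24 h chemical exposure of transfected HepG2 cells. These were measured via RT-PCR and capillary electrophoresis, and gain or loss of signal was fitted relative to DMSO controls.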

The target in experiment [5] is Aryl hydrocarbon receptor (Homo sapiens) (UniProt P35869). In words: ATG_Ahr_CIS: Attagene CIS-FACTORIAL HepG2 Assay for human Aryl Hydrocarbon Receptor (Ahr) (AID 2282930). Conditions: HepG2 AhR cis-factorial reporter transcription; actives raise or lower the signal. The procedure, abridged:
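Following 24 h of chemical dosing, transfected HepG2 liver cells with cis-driven reporter units were lysed for RNA; reporter mRNA was quantified via RT-PCR and capillary electrophoresis, and responses fitted bidirectionally from DMSO.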

Experiment [6] is described as follows: ATG_AP_1_CIS: Attagene CIS-FACTORIAL HepG2 Assay for human Activator Protein 1 (AP-1) (AID 2282931). Conditions: HepG2 Attagene cis-factorial AP-1 reporter mRNA; actives raise or lower the signal. The procedure, abridged:
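Readout is reporter transcript level from endogenous transcription factor activity, quantified by RT-PCR with fluorescent primer extension and capillary electrophoresis. Transiently transfected HepG2 cells, 24 h exposure. Curves fitted both directions versus DMSO.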

A short description of experiment [7]: ATG_AP_2_CIS: Attagene CIS-FACTORIAL HepG2 Assay for human Activator Protein 2 (AP-2) (AID 2282932). Conditions: HepG2 AP-2 cis-reporter, Attagene transcription factor profiling; actives raise or lower the signal. The procedure, abridged:
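Assay in transfected HepG2 with promoter-regulated reporters, 24 h incubation after dosing. Signal is reporter mRNA fluorescence (RT-PCR, capillary electrophoresis), analysed for both increases and decreases relative to DMSO controls.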

Experiment [8] can be described thus: ATG_BRE_CIS: Attagene CIS-FACTORIAL HepG2 Assay for human Bone Morphogenetic Protein (BMP) Response Element (BRE) (AID 2282933). To be noted: HepG2 BMP response element reporter, Attagene transcription factor profiling; actives raise or lower the signal. In outline:
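Endogenous transcription factor activity read in transiently transfected HepG2 cells after 24 h chemical exposure. Bidirectional curve fitting against DMSO; readout is reporter transcript level by RT-PCR with capillary electrophoresis of labelled products.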

Experiment [9] concerns the target Retinoic acid receptor alpha (Homo sapiens) (UniProt P10276). In words: ATG_DR5_RAR_CIS: Attagene CIS-FACTORIAL HepG2 Assay for human Retinoic Acid Receptor Alpha (RARE), DR5 submotif (AID 2282934). Conditions: HepG2 Attagene cis-factorial RARE DR5 reporter, mRNA; actives raise or lower the signal. In outline:
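Transfected HepG2 reporter cells are exposed to chemicals for 24 h. Then RNA is extracted and the DR5 element reporter transcript is measured by RT-PCR and capillary electrophoresis, with bidirectional curve fitting relative to DMSO.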

Retinoic acid receptor alpha (Homo sapiens), sequence (P10276 whole entry, looked up): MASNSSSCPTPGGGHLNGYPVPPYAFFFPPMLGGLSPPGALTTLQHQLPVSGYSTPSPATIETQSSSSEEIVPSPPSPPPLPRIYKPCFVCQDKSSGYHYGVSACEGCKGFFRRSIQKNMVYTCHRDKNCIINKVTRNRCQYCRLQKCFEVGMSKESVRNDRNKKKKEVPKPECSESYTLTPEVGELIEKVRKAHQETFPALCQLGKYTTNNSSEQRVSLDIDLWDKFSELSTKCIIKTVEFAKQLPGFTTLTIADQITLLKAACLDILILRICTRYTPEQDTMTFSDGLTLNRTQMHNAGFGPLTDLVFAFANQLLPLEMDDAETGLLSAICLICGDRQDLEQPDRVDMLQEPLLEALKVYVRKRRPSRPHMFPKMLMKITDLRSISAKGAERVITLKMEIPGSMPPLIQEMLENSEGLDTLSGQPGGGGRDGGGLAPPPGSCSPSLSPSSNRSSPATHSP
CCAAT/enhancer-binding protein beta (Homo sapiens), sequence (P17676 whole entry, looked up, the tested form may be a part): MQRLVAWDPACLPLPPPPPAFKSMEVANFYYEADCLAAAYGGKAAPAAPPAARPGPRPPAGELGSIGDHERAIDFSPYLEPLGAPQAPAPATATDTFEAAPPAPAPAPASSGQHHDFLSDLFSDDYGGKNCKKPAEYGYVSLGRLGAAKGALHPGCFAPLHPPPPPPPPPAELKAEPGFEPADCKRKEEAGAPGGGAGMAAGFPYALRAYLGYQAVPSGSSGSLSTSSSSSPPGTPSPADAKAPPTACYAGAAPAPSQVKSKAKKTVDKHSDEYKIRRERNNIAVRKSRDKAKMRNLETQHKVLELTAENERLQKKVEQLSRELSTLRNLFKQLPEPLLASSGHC
Aryl hydrocarbon receptor (Homo sapiens), sequence (P35869 whole entry, looked up): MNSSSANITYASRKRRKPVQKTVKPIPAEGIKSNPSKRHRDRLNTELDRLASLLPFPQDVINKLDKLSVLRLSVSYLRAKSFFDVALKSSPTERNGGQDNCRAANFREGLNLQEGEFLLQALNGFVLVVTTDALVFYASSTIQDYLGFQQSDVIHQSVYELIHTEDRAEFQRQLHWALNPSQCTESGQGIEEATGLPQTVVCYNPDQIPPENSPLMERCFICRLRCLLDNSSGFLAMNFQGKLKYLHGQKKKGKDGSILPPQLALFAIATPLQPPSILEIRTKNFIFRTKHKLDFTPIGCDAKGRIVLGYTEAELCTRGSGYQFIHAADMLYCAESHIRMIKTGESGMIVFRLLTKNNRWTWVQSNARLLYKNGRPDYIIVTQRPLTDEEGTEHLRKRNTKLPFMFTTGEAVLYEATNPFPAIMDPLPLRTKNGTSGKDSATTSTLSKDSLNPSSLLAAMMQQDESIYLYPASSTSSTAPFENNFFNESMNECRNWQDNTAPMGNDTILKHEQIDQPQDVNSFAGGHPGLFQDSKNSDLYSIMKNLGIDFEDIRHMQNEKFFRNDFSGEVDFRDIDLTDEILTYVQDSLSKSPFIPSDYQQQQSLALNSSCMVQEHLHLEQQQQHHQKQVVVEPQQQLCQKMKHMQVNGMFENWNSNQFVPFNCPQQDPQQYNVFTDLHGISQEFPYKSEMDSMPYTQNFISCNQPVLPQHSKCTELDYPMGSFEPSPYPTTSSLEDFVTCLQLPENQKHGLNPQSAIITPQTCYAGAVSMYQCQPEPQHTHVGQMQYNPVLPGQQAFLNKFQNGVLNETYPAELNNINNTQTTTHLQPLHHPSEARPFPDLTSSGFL

`NC(N)=NC(N)=NCCc1ccccc1`: the compound was called inactive in experiment [1], in experiment [2], in experiment [3], in [4], in experiment [5] and in experiment [6]. Also, the compound was classed as inactive in experiment [7] and in experiment [9]. In addition, in experiment [8], the AC50 (usually the concentration giving half of the maximal activity seen) is 36.4 µM (active).

`O=C(O)c1cc2ccccc2cc1O`: the compound was called inactive in [1], in experiment [2], in experiment [3], in [4], in [6] and in experiment [7]. For the same compound, the compound was classed as inactive in [8] and in experiment [9]. Besides, the AC50 in experiment [5] is 4.5 µM (active).

`CCCCCCCCCCO[C@@H]1O[C@H](CO)[C@@H](O)[C@H](O)[C@H]1O`: the outcome in experiment [1], in experiment [2], in [3], in experiment [5], in experiment [6] and in [7] was inactive. The outcome in experiment [8] and in [9] was inactive. In addition, in [4], the AC50 is 125 µM (active).

As to `CCCCCCCCOC(C)=O`, the compound was called inactive in [1], in experiment [2], in experiment [3], in experiment [4], in experiment [5] and in experiment [6]. The result in experiment [7], in experiment [8] and in [9] was inactive.

Take `COc1ccc(C(C)=O)cc1`: the compound was classed as inactive in [1], in experiment [2], in experiment [3], in experiment [4], in experiment [5] and in [6]. For the same compound, the call in experiment [7], in experiment [8] and in experiment [9] was inactive.

As for `CNC(=C[N+](=O)[O-])NCCSCc1ccc(CN(C)C)o1`, the result in experiment [1], in experiment [2], in experiment [3], in experiment [4], in experiment [5] and in experiment [6] was inactive. In addition, the outcome in experiment [7], in [8] and in experiment [9] was inactive.

Consider `NC(=O)NC(N)=O`, for which the compound was called inactive in experiment [1], in experiment [2], in experiment [3], in experiment [4], in experiment [5] and in experiment [6]. Moreover, the result in experiment [7], in experiment [8] and in experiment [9] was inactive.

Turning to `O=[N+]([O-])c1cc(N(CCO)CCO)ccc1NCCO`, the call in [1], in [2], in experiment [3], in experiment [4], in experiment [5] and in experiment [6] was inactive. Further, the compound was called inactive in [7], in [8] and in [9].

With `CC(=O)Oc1c(C)c(C)c2c(c1C)CC[C@@](C)(CCC[C@H](C)CCC[C@H](C)CCCC(C)C)O2`, the outcome in [1], in [2], in experiment [3], in experiment [4], in experiment [5] and in experiment [6] was inactive. The outcome in experiment [7], in [8] and in experiment [9] was inactive.
